# How the values were obtained:
# Assay in all cases: DAPPL (digital affinity profiling via proximity ligation, sequencing); 10 mM Tris-HCl pH 7.5, 50 mM NaCl, 1 mM DTT, 4% glycerol, room temperature, 30 min; GST-TFs on glutathione beads, 16-mer random dsDNA library, 0.1% formaldehyde crosslink after washing; high values mean tight binding
# Settings in all cases: protein: recombinant; tags: N-terminal GST; dsDNA, one strand shown
# [1] = target: T1, ERF (Homo sapiens, UniProt P50548 1-548)
# T1 sequence: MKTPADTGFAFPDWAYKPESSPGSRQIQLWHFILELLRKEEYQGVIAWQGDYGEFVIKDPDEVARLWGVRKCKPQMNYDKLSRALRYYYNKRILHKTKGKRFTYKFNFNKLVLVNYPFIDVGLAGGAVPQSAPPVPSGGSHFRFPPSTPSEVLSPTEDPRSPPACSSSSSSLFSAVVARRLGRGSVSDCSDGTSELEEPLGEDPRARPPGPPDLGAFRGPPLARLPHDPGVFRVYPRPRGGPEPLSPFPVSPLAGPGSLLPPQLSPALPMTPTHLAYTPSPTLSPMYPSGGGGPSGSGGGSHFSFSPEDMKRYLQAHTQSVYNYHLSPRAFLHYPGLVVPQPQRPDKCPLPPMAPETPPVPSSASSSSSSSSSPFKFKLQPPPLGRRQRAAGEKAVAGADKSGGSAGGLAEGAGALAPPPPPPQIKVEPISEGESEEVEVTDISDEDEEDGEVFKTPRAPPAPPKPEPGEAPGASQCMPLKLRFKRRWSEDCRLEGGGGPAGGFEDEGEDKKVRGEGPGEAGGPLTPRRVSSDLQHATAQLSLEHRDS
# In short: (§1)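 Pools of DNA-barcoded human transcription factors, expressed in yeast as GST fusions on glutathione beads and combined with a tag-only sample, were incubated with 200 nmole of a 16-mer random double-stranded DNA library. Incubation took 30 min at room temperature in Tris/NaCl/DTT/glycerol buffer and was followed by washing, 0.1% formaldehyde crosslinking, proximity ligation (BsaI/T4 ligase, 1 h, 37 °C), PCR amplification and sequencing on an Illumina NextSeq500. Binding signal is the ratio of a hexamer's read frequency for a factor to its frequency for the tag-only sample.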
# [2] = target: T2, ETV3L (Homo sapiens, UniProt Q6ZN32 1-361)
# T2 sequence: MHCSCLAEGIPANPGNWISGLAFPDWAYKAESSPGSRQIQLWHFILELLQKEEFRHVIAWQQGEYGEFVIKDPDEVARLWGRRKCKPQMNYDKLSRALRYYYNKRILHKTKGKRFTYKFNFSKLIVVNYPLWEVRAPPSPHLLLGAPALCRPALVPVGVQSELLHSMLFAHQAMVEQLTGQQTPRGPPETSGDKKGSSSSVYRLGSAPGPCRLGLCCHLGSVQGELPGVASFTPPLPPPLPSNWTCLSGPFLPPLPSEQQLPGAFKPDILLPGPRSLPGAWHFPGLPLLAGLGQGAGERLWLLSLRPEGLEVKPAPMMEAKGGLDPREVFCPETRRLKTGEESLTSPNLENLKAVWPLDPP
# In short: as §1
# [3] = target: T3, ETS2 (Homo sapiens, UniProt P15036 1-469)
# T3 sequence: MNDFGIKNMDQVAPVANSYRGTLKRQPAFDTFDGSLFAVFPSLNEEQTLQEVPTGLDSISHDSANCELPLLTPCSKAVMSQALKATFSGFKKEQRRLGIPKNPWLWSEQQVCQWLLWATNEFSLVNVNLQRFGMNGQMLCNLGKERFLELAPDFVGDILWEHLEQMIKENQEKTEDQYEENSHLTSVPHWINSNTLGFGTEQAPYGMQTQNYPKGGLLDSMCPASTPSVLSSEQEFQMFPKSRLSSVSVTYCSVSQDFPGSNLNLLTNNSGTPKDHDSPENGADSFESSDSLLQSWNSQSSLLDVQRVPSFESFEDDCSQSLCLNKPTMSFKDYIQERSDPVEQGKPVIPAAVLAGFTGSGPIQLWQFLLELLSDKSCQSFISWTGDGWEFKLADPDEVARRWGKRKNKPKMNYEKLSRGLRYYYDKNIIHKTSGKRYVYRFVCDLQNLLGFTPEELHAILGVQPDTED
# In short: as §1
# [4] = target: T4, SPDEF (Homo sapiens, UniProt O95238 1-335)
# T4 sequence: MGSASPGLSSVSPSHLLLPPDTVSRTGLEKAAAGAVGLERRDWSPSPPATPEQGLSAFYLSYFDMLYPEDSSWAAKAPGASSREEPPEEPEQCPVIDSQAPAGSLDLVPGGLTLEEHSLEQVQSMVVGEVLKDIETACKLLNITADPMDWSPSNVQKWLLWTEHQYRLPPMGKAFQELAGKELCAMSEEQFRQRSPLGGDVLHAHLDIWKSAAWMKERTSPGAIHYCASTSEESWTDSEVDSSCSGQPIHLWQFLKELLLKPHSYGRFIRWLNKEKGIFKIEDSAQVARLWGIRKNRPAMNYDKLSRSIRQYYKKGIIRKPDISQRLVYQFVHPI
# In short: as §1
# [5] = target: T5, ETV7 (Homo sapiens, UniProt Q9Y603 1-341)
# T5 sequence: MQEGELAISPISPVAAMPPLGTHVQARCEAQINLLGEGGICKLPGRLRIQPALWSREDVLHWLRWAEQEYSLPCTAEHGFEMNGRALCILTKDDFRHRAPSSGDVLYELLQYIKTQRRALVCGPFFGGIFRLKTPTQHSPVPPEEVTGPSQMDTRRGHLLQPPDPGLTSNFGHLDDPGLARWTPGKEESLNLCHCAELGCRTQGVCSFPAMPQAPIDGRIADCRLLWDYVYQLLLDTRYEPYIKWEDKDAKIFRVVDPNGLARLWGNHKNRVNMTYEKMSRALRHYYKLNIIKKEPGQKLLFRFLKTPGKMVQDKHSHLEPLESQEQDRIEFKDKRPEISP
# In short: as §1
# [6] = target: T6, ELF5 (Homo sapiens, UniProt Q9UKW6-2 1-255)
# T6 sequence: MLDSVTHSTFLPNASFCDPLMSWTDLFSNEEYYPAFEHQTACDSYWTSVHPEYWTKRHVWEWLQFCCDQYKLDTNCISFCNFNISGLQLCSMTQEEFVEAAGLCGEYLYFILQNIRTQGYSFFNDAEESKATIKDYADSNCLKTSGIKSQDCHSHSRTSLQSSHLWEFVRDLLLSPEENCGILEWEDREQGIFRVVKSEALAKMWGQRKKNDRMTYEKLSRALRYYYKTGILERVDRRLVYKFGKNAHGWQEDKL
# In short: as §1
# [7] = target: T7, ETV3 (Homo sapiens, UniProt P41162-2 1-143)
# T7 sequence: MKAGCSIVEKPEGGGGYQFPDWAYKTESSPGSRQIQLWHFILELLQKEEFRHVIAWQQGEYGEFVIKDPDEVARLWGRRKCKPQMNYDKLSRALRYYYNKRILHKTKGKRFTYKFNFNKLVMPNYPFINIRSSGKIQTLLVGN
# In short: as §1
# [8] = target: ETV6 (Homo sapiens, UniProt P41212 1-452)
# In short: as §1
# Sequence of ETV6 (P41212 whole entry): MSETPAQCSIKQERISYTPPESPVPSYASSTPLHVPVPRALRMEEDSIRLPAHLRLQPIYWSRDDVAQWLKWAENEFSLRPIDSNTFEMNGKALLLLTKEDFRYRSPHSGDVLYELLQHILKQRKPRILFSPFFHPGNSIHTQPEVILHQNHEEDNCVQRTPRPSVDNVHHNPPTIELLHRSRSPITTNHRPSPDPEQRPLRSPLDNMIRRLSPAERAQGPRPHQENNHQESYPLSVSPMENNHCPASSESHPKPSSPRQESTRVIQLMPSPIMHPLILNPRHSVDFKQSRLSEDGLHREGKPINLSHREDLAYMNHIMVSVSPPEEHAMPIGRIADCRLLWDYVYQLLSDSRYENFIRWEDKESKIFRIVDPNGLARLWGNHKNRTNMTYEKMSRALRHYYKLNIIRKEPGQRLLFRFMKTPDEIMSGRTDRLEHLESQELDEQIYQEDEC
Sequence,binding signal [1],binding signal [2],binding signal [3],binding signal [4],binding signal [5],binding signal [6],binding signal [7],binding signal [8]
AATTCC,"1.65 fold enrichment (6-mer frequency, TF over GST control)","1.87 fold enrichment (6-mer frequency, TF over GST control)","1.86 fold enrichment (6-mer frequency, TF over GST control)","1.98 fold enrichment (6-mer frequency, TF over GST control)","1.7 fold enrichment (6-mer frequency, TF over GST control)","2.39 fold enrichment (6-mer frequency, TF over GST control)","2.09 fold enrichment (6-mer frequency, TF over GST control)","1.97 fold enrichment (6-mer frequency, TF over GST control)"
ATGAAT,"1.16 fold enrichment (6-mer frequency, TF over GST control)","1.14 fold enrichment (6-mer frequency, TF over GST control)","1.17 fold enrichment (6-mer frequency, TF over GST control)","1.06 fold enrichment (6-mer frequency, TF over GST control)","1.19 fold enrichment (6-mer frequency, TF over GST control)","1.09 fold enrichment (6-mer frequency, TF over GST control)","1.2 fold enrichment (6-mer frequency, TF over GST control)","1.15 fold enrichment (6-mer frequency, TF over GST control)"
ATGACC,"1.42 fold enrichment (6-mer frequency, TF over GST control)","1.51 fold enrichment (6-mer frequency, TF over GST control)","1.66 fold enrichment (6-mer frequency, TF over GST control)","1.59 fold enrichment (6-mer frequency, TF over GST control)","1.51 fold enrichment (6-mer frequency, TF over GST control)","1.56 fold enrichment (6-mer frequency, TF over GST control)","1.47 fold enrichment (6-mer frequency, TF over GST control)","1.53 fold enrichment (6-mer frequency, TF over GST control)"
AAAACT,"1.2 fold enrichment (6-mer frequency, TF over GST control)","1.19 fold enrichment (6-mer frequency, TF over GST control)","1.24 fold enrichment (6-mer frequency, TF over GST control)","1.09 fold enrichment (6-mer frequency, TF over GST control)","1.29 fold enrichment (6-mer frequency, TF over GST control)","1.27 fold enrichment (6-mer frequency, TF over GST control)","1.21 fold enrichment (6-mer frequency, TF over GST control)","1.19 fold enrichment (6-mer frequency, TF over GST control)"
ATTACA,"1.16 fold enrichment (6-mer frequency, TF over GST control)","1.1 fold enrichment (6-mer frequency, TF over GST control)","1.11 fold enrichment (6-mer frequency, TF over GST control)","1.18 fold enrichment (6-mer frequency, TF over GST control)","1.08 fold enrichment (6-mer frequency, TF over GST control)","1.08 fold enrichment (6-mer frequency, TF over GST control)","1.04 fold enrichment (6-mer frequency, TF over GST control)","1.15 fold enrichment (6-mer frequency, TF over GST control)"
ACCTTT,"1.52 fold enrichment (6-mer frequency, TF over GST control)","1.41 fold enrichment (6-mer frequency, TF over GST control)","1.48 fold enrichment (6-mer frequency, TF over GST control)","1.34 fold enrichment (6-mer frequency, TF over GST control)","1.36 fold enrichment (6-mer frequency, TF over GST control)","1.45 fold enrichment (6-mer frequency, TF over GST control)","1.42 fold enrichment (6-mer frequency, TF over GST control)","1.48 fold enrichment (6-mer frequency, TF over GST control)"
ACTCTG,"1.43 fold enrichment (6-mer frequency, TF over GST control)","1.28 fold enrichment (6-mer frequency, TF over GST control)","1.29 fold enrichment (6-mer frequency, TF over GST control)","1.16 fold enrichment (6-mer frequency, TF over GST control)","1.21 fold enrichment (6-mer frequency, TF over GST control)","1.2 fold enrichment (6-mer frequency, TF over GST control)","1.27 fold enrichment (6-mer frequency, TF over GST control)","1.23 fold enrichment (6-mer frequency, TF over GST control)"
TTATCG,"1.2 fold enrichment (6-mer frequency, TF over GST control)","1.32 fold enrichment (6-mer frequency, TF over GST control)","1.2 fold enrichment (6-mer frequency, TF over GST control)","1.16 fold enrichment (6-mer frequency, TF over GST control)","1.02 fold enrichment (6-mer frequency, TF over GST control)","1.25 fold enrichment (6-mer frequency, TF over GST control)","1.22 fold enrichment (6-mer frequency, TF over GST control)","1.27 fold enrichment (6-mer frequency, TF over GST control)"
